PGK inhibitor: inhibitors of T. brucei phosphoglycerate kinase. PGK/GAPDH coupled, Kinase-Glo luminescence, 60 min. Potency, µM (top dose mostly 57.5 µM), inactives show at the highest dose activity change, negative = inhibition, actives largely listed as inhibitors. P07378. AID 602233. 380,000 tested, 0.043% active; also: % is scaled to controls: 0 for no effect and ±100 for the full control effect; nearly all actives have a fitted effect of over 60% in size
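Recombinant glycosomal PGK reaction used 1,3-bisphosphoglycerate generated in-well by GAPDH (100nM final) in 100mM TEA pH 7.6, 5mM MgCl2, 0.01% Tween-20. After 60 minutes at room temperature, ATP was read by Kinase-Glo Plus luminescence end-point.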
ELG1 repair inh: inhibitors of ELG1-dependent DNA repair in HEK293T cells; HEK293T ELG1-luciferase reporter, luminescence, 16 h; DNA damage induced by 5-fluorouridine; AID 504467; 330,000 tested, 2.3% active; Potency, µM (highest dose often 46.1 µM), inactives show top-dose activity change, negative = inhibition, usual class: inhibitors; also: % is scaled to controls: 0 for no effect and ±100 for the full control effect; nearly all actives have a fitted effect of over 55% in size
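Reporter activity after DNA damage by 5-fluorouridine is monitored. Compound-treated cells incubate 16 hr at 37 °C, then ONE-Glo is added for 30 min before luminescence reading.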
Rango-impB inh: inhibitors of Rango-importin beta complex formation. Rango CFP/YFP FRET sensor + importin beta, 45 min. Potency, µM (doses to about 92.2 µM), for the others: at the top dose inhibition of complex formation. 340,000 tested, 0.031% active. AID 540263; calls by dose curve;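 also: 0% = DMSO wells and 100% = buffer wells lacking importin beta; nearly all actives have a fitted effect of over 15% in size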
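FRET biosensor Rango (snurportin 1 IBB between N-terminal EYFP and C-terminal Cerulean), 50 nM in PBS/1 mM DTT/0.02% Tween-20/0.1% BSA, preincubated 5 min RT with compound; 0.125 microM importin beta added, 45 min RT, CFP/YFP FRET ratio read.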
PKM2 activator: PKM2 (human) enzyme activation. P14618. purified PKM2, Kinase-Glo ATP luminescence, activation; response scale: 0% is enzyme alone, no compound. Potency, µM (top dose mostly 57.5 µM), for the others: top-dose activation, usual class: activators. 260,000 tested, 0.34% active; also: % is scaled to controls: 0 for no effect and ±100 for the full control effect; nearly all actives have a fitted effect of over 55% in size
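Purified hPK-M2 (>95%) run at intermediate activity with 0.1 mM ADP and 0.5 mM PEP in 50 mM imidazole pH 7.2, KCl, MgCl2; 1 h room temperature. ATP formed read by Kinase-Glo luminescence; normalized to uninhibited and no-enzyme controls.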
Rango dissoc inh: inhibitors of RanGTP-induced Rango-importin beta complex dissociation. O95149+P62826. Biochemical FRET Rango-importin beta, RanGTP-induced dissociation. Potency, µM (doses to about 46.1 µM), without a hit: at the top dose activity change, negative = inhibition. 340,000 tested, 0.071% active. AID 540253; calls by dose curve; also: % of control where 0% means no effect; nearly all actives have a fitted effect of over 45% in size
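Two FRET readings bracket the reaction: one 5 min after compound meets Rango–importin beta, another 45 min after RanGTP-RCC1 (0.6 uM Ran, 0.2 uM RCC1, 2 mM GTP) is added. Only the second defines inhibition.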
Tb PFK block: inhibitors of T. brucei phosphofructokinase | O15648 | T. brucei PFK, ADP-Glo luminescence | Potency, µM (top dose mostly 57.5 µM), for the others: at the highest dose activity, negative = inhibition, actives largely listed as inhibitors | 330,000 tested, 0.17% active | AID 485367;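 also: 0% = uninhibited 1x PFK enzyme wells and -100% = no-enzyme wells; nearly all actives have a fitted effect of over 60% in size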
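1.25 nM PFK with 0.5 mM F6P and 0.1 mM ATP in 0.1 M TEA pH 8.0, 5 mM MgCl2, incubated 45 min at room temperature; ADP measured by ADP-Glo luminescence; compounds titrated up to 57 uM.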
Active calls of the source: *; i = inactive; ? = inconclusive; . = no result given. Shown are actives, neighbours in structure and some others; about 2.4% of the full set was active somewhere. Unless noted, calls follow the shape of the dose curve; as a rule, active = well fitted curve in the direction sought with a large enough effect; inconclusive = small, poorly fitted or top-dose-only effect, or another doubt; inactive = no such curve, though single readings can be large; an effect the other way counts as inactive or inconclusive. Potency is read from the fitted curve at half-maximal effect.

SMILES | PGK inhibitor | ELG1 repair inh | Rango-impB inh | PKM2 activator | Rango dissoc inh | Tb PFK block
NC(=O)CC(NC(=O)Cc1ccc(Cl)cc1)c1ccc(N2CCC(Cc3ccccc3)CC2)c([N+](=O)[O-])c1 (stereo not given) | 6.6% | -16.2% | 2.3% | -2.1% | 1.2% | -0.6%
COc1ccc2nc(NC(=O)C3CCCN(S(=O)(=O)c4cccc5nsnc45)C3)sc2c1 (stereo not given) | -11.8% | 11.6µM* | 7.4% | 0.2% | 11.2% | -0.9%
CCn1c2c(c(=O)n3ncc(C(=O)Nc4cccc(Cl)c4C)c13)CN(Cc1ccc(OC)cc1)CC2 | -8.3% | . | . | . | . | .
COc1ccc(-n2cnc(N)c2C(=O)c2cccc([N+](=O)[O-])c2)cc1 | i | 16.4µM* | -0.4% | -1.0% | 12.6% | -0.8%
CN(C)C(=O)c1cc(C(=O)c2ccccc2C(F)(F)F)c[nH]1 | 4.0% | 6.51µM* | -0.2% | -3.8% | 5.9% | 1.9%
O=C(COC(=O)/C=C/c1cn(-c2ccccc2)nc1-c1ccc2c(c1)OCCO2)NC1CCS(=O)(=O)C1 (stereo not given) | 4.4% | 18.3µM* | -0.9% | -2.6% | -18.9% | 0.7%
Cc1cc(C)cc(OCC(=O)N2CCC(c3nc4ccccc4o3)CC2)c1 | i | . | . | . | . | .
COc1cc2c(cc1NC(=O)CSc1nnc(Cc3cccs3)n1Cc1ccco1)oc1ccccc12 | i | 23.1µM* | 2.7% | 0.6% | 1.0% | -0.1%
CCN1CCN(C(=O)CCc2nnc(CCc3c[nH]c4ccccc34)o2)[C@@H](C)C1=O | 4.3% | 1.4% | -2.0% | . | -11.5% | 2.8%
Cc1ccc(-c2nc3cnccn3c2Nc2ccc3c(c2)OCO3)o1 | 7.0% | 27.6% | ? | 10µM* | ? | -13.0%
CSc1ccccc1NC(=O)c1cc(-c2cccnc2)nc2ccc(Br)cc12 | -7.9% | 23.1µM* | -2.6% | -0.2% | 14.0% | -0.8%
Cc1sc2nc(C(C)C)nc(SCC(=O)N3CCN(C(=O)c4ccco4)CC3)c2c1C | -2.1% | 18.4µM* | -3.5% | 6.8% | 0.9% | -0.7%
Fc1cccc(NCc2ccccc2-c2nnc(-c3ccccc3Cl)o2)c1 | -6.9% | . | . | . | . | .
Cc1nccc(-c2ccc(-n3cnc4ccccc43)cc2)n1 | 1.1% | 10.3µM* | 0.9% | 1.2% | -7.9% | 0.3%
Cc1cccc(N2CCN(C(=O)C3CCCN(S(=O)(=O)c4ccc5c(c4)oc(=O)n5C)C3)CC2)c1C (stereo not given) | -3.4% | . | . | . | . | .

Source: PubChem (National Center for Advancing Translational Sciences (NCATS))
